Assay outcomes (PubChem BioAssay)
MEKK2mut PB1 HTS – signal of MEK5 binding to mutant human MEKK2 PB1 domain; AID 1530; hit rate 0.35% among 290,000; bead flow cytometry, Alexa488-MEK5 binding to MEKK2 mutant; percent response, % at 10 µM; in the data active = percent response above about 24%, passing the limit was not always enough
CHT PAM – human CHT allosteric activation | AID 488977 | hit rate 0.49% among 310,000 | CHT-expressing cells, membrane potential dye, choline EC20; hits give high values; LV-AA mutant CHT in HEK293 cells | B-score at 10 µM | Q9GZV3;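 active = initial fluorescence not abnormally high and integrated response B-score, plate-corrected, over 3 SD above library mean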
Target sequence (Q9GZV3 whole entry, looked up): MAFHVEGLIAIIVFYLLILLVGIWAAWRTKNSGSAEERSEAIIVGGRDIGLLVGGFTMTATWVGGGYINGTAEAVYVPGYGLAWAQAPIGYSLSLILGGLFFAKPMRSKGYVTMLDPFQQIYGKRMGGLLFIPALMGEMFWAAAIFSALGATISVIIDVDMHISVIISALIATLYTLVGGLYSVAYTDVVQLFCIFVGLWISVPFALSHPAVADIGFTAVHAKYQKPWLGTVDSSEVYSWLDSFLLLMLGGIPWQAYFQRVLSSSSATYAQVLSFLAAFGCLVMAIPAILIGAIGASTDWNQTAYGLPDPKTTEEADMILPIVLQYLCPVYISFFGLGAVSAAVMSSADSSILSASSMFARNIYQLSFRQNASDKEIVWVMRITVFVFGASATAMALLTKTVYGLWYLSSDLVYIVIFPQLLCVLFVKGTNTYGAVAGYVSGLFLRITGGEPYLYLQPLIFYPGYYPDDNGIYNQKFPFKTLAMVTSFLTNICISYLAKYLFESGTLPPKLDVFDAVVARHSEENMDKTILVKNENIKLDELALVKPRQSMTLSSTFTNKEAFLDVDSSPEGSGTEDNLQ
SUMO Mot1 rescue – blocks SUMOylation pathway, rescuing yeast Mot1-301 growth | S. cerevisiae Mot1-301 growth rescue, ATP luminescence, 38.5C; percent above DMSO median, 100 means doubled | growth rescue, % at 18.8 µM | hit rate 1% among 320,000 | AID 2716;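 active = every valid replicate shows activation above 250% relative to neutral control wells; inactive = the rest, any valid replicate at or below 250%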;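 note: OY570 slx delta 5 strain wells were the positive control but not used for scaling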
CHT inh – human CHT choline transport inhibition; AID 488975; Q9GZV3; hit rate 0.86% among 310,000; B-score at 10 µM; CHT-expressing cells, membrane potential dye, choline response; hits give low values;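 active = B-score over 3 SD under the library average, and starting fluorescence ratio not unusually high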;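 note: choline stimulus applied at its EC90 after an EC20 pre-addition; B-score computed on integrated fluorescence ratio after choline addition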
MEKK2 WT-MEK5 – raises or lowers MEK5 binding to wildtype human MEKK2 PB1 domain; Q9Y2U5; bead flow cytometry, Alexa488-MEK5 binding to MEKK2 WT; actives lie on both sides; binding response (% of control), % at 10 µM; hit rate 1.1% among 290,000; AID 1531; in the data active = binding response below about 67% or above about 130%
MEKK3 PB1 HTS – raises or lowers MEK5 binding to the human MEKK3 PB1 domain | Q99759 | bead-based flow cytometry, Alexa488-MEK5 binding to MEKK3; actives lie on both sides; 0 = blocked by unlabeled MEK5, 100 = vehicle | binding response (% of control), % at 10 µM | hit rate 1.4% among 290,000;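 active = binding response more than 3 SD above or below the average of its plate-row segment, actives on both sides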;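 note: Alexa488 bead fluorescence after subtracting the streptavidin-only scavenger bead signal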
CHT inh conf – confirmation of human choline transporter CHT inhibitors; hit rate 70% among 2,400; CHT activity remaining % of control (hits give low values), % at 10 µM; CHT-expressing cells, choline membrane potential dye; LV-to-AA substituted CHT, HEK293 cells; shares compounds with CHT inh;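 active = choline transporter activity left, mean of duplicates at 10 µM, below buffer-only control mean minus 3 SD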;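 note: depolarization triggered by choline at its EC90 following an EC20 pre-addition; 0% = hemicholinium-3 full block and 100% = buffer-only control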
HEK293 CHT ctr – CHT inhibitor counter-screen hit in parental HEK293 cells; hit rate 4% among 2,400; shares compounds with CHT inh; membrane potential ratio readout (active if shifted either direction beyond buffer ±3SD; no single direction) at 10 µM; membrane potential dye, choline response; active = decrease or increase beyond buffer ±3SD;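 note: parental cells lack the transporter so any hit is non-specific; ratio is peak minus trough fluorescence over baseline after EC90 choline challenge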
* = called active by the depositor; i = inactive; . = no result given. Sampled rows, rich in hits. Any-hit rate of the full collection: about 4.1%.

SMILES	MEKK2mut PB1 HTS	CHT PAM	SUMO Mot1 rescue	CHT inh	MEKK2 WT-MEK5	MEKK3 PB1 HTS	CHT inh conf	HEK293 CHT ctr
COc1ccc(O)c(/C=N/NS(=O)(=O)c2ccc(C)cc2)c1	2.0	i	151.8	i	106.0	105.0	.	.
COc1ccc(N2CCN(c3cc(C)nc4ccc(OC)cc34)CC2)cc1	-6.0	i	-7.7	i	101.0	101.0	.	.
Cc1ccc(S(=O)(=O)n2nc(C)cc2C)cc1	-1.0	i	6.3	i	102.0	102.0	.	.
Cc1nnc(N2CCC(C(=O)N3CCCCCC3)CC2)c2nn(-c3ccc(Cl)cc3)c(C)c12	1.0	i	4.2	i	103.0	101.0	.	.
CCOc1ccc2nc(N(CCCN(C)C)C(=O)c3ccc(S(=O)(=O)N4CCCC4)cc3)sc2c1	16.0	i	-10.3	i	124.0	106.0	.	.
CN1CCCN(c2ncnc3scc(-c4ccc(F)cc4)c23)CC1	-8.0	i	5.5	-10.4*	91.0	98.0	24.0%*	i
COc1ccccc1-c1cc(C(F)(F)F)nc(S(=O)(=O)CCCC(=O)O)n1	-7.0	i	4.5	i	94.0	89.0	.	.
O=c1c2ccccc2[nH]c(=S)n1CCN1CCCC1	-1.0	i	0.8	-6.97*	105.0	101.0	21.3%*	i
COc1ccc([C@@H]2C=C(C(=O)O)O[C@H](OCCCCO)C2)cc1	3.0	i	8.1	i	98.0	97.0	.	.
CC(C)(C)OC(=O)NCCCCCc1nnc(SCC(=O)Nc2cccc(Cl)c2)o1	-3.0	i	17.5	-5.63*	102.0	101.0	i	i
CN(CCNC(=O)CN1CCN(Cc2ccccc2Cl)C1=O)Cc1ccccc1	11.0	i	3.2	-6.47*	99.0	95.0	42.6%*	i
COC(=O)CSc1[nH]c2ccc(F)cc2c1[N+](=O)[O-]	-3.0	i	-26.3	-7.21*	100.0	103.0	15.0%*	i
CCCCCc1c2c(cc(O)c1C(=O)O)OC(=O)c1c(cc(OC)cc1C(=O)CCCC)O2	1.0	i	-17.5	-5.33*	75.0	82.0	35.3%*	i
CCN(CC)C(=S)SCC(=O)Nc1ccc(S(N)(=O)=O)cc1	-3.0	i	212.9	-5.58*	98.0	101.0	i	i
O=C(O)C1=CC[C@@H](c2ccc(Cl)cc2)N(S(=O)(=O)c2ccc(Cl)cc2)[C@H]1c1ccc(F)cc1	.	i	2.8	-6.35*	.	.	57.8%*	i
C/C(=N\OCC(=O)Nc1ccc(F)c(F)c1F)c1cc2ccccc2o1	7.0	i	305.9	i	101.0	97.0	.	.
Cc1nc(-c2ccc(S(=O)(=O)N3CCCN(CCc4ccccc4)CC3)s2)cs1	3.0	i	15.3	-5.36*	118.0	98.0	i	i
COC(=O)Nc1ccc(N2CCOCC2)c(S(=O)(=O)N2CCOCC2)c1	4.0	i	-2.3	i	98.0	98.0	.	.
COc1ccc(C)cc1NC(=O)CN1CCN(c2ccccc2F)CC1	1.0	i	9.8	-4.99*	104.0	99.0	i	i
CCOC(=O)c1ccc(NC(=O)c2ccc(C)c(S(=O)(=O)N3CCOCC3)c2)cc1	9.0	i	12.9	-5.5*	113.0	112.0	68.3%*	i
COc1ccc2c(c1)c(C(=O)CNc1nc(C)cs1)c(C)n2C	7.0	i	134.5	-4.98*	102.0	102.0	38.2%*	2.71*
O=C(NCc1cccc(C(F)(F)F)c1)c1cc(Cl)cc(Cl)c1	8.0	i	6.8	i	110.0	100.0	.	.
Cc1ccc(NC(=O)C[n+]2cc(-c3ccccc3)n3c2CCC3)c(C)c1	3.0	i	-1.6	i	101.0	92.0	.	.
Cc1ccc(C(=O)NCc2ccc(F)cc2)cc1NC1=NC2CS(=O)(=O)CC2S1 (configuration not stated)	-2.0	i	69.4	i	98.0	99.0	.	.
CC(=O)N/N=C/c1c(C)[nH]n(-c2ccccc2)c1=O	-12.0	i	-7.3	-5.83*	83.0	98.0	i	i
SMILES	MEKK2mut PB1 HTS	CHT PAM	SUMO Mot1 rescue	CHT inh	MEKK2 WT-MEK5	MEKK3 PB1 HTS	CHT inh conf	HEK293 CHT ctr
COc1ccc(S(=O)(=O)Nc2ccc(NC(C)=O)cc2)cc1Cl	1.0	i	-2.7	i	101.0	99.0	.	.
CCN(C(=O)COC(=O)/C=C/c1c(C)nn(Cc2ccc(C)cc2)c1C)C1CCS(=O)(=O)C1 (configuration not stated)	-3.0	i	11.9	i	101.0	100.0	.	.
COc1ccc(Cl)c2sc(N(CCN(C)C)C(=O)c3ccc4c(c3)OCCO4)nc12	.	i	-0.4	-9.78*	.	.	35.8%*	i
COC(=O)c1cc(C(=O)N2CCN(c3cccc(C)c3C)CC2)cc([N+](=O)[O-])c1	-6.0	i	20.6	i	89.0	91.0	.	.
CCOC(=O)C1=C(COC(=O)c2ccc(OC(C)C)cc2)NC(=O)NC1C (configuration not stated)	.	i	-7.2	-9.69*	.	.	2.8%*	i
O=C(CN1C2CCC1CC(NC(=O)NC1CCCCC1)C2)NC1CC1 (configuration not stated)	-8.0	i	-14.7	i	72.0	68.0	.	.
COC(=O)C1=C(C(=O)OC)[C@@H]2Nc3ccccc3[C@@]23C[C@@H](C(=O)OC)N(C(C)=O)C3=N1	-8.0	i	-0.7	i	93.0	94.0	.	.
CCC(Oc1ccccc1)C(=O)Nc1ccc(S(=O)(=O)NCC2CCCO2)cc1 (configuration not stated)	-7.0	i	27.3	-8.73*	96.0	97.0	39.7%*	i
CC(C)OC(=O)c1cccc(-c2ccc(C=O)o2)c1	3.0	i	4.0	-5.23*	66.0	99.0	56.3%*	i
Cc1ccc(S(=O)(=O)N[C@@H](C)C(=O)N2CCC(C(=O)N[C@@H](Cc3ccccc3)C(=O)O)CC2)cc1	-4.0	i	-1.7	i	100.0	101.0	.	.
CC(=O)/C=C/c1ccc2ccccc2n1	-5.0	i	25.9	-5.33*	96.0	96.0	i	i
COc1cc(OC)c2c(C)cc(=O)oc2c1C(CCN1CCOCC1)c1ccc(N(C)C)cc1 (configuration not stated)	5.0	i	-19.6	i	100.0	92.0	.	.
CCCc1cc(Nc2c(C)n(C)n(-c3ccccc3)c2=O)n2c(nc3ccccc32)c1C#N	0.0	i	-10.1	-8.01*	103.0	107.0	38.1%*	i
CCCCc1nc(SCC(=O)Nc2ncccn2)n[nH]1	.	i	.	i	.	.	.	.
Cc1ccc(C2(C)NC(=O)N(CC(=O)NNC(=O)c3ccccc3)C2=O)cc1 (configuration not stated)	.	.	3.0	.	.	.	.	.
